High-throughput results from PubChem.
Only a selection was taken, and hits are over-represented in it overall.
Measles inh: inhibitors of measles virus growth in infected cells. infected Vero cells, GFP fluorescence, 64 h; stronger effect = lower value. AID 745. z-score (no concentration beside the values). 0.1% of 33,000 active; in the data active = z-score below about -3
Each line names hits and unclear results; the compound was inactive in the other large screens.

COc1cccc(C(=O)Nc2ccc(S(=O)(=O)Nc3nc(C)cc(C)n3)cc2)c1	none
Cc1cc(NCCC(C)C)n2c(nc3ccccc32)c1C#N	none
Cc1ccc(-n2nc3cc(C)c(NC(=O)c4ccc5c(c4)OCCO5)cc3n2)cc1	none
COc1ccc(N2CCN(C(=O)CNS(=O)(=O)c3ccc(Br)s3)CC2)cc1	none
CC(=O)C1=C(O)C(=O)N(CCN2CCOCC2)C1c1ccc2c(c1)OCO2 (stereo not given)	none
Cc1nn(S(=O)(=O)c2ccccc2)c(-c2ccccc2)c1Sc1ccccc1	none
COc1ccc(CC(=O)Nc2ccc(S(=O)(=O)Nc3nc(C)cc(C)n3)cc2)cc1	none
COc1ccc(CNC(=O)Cn2nc(-c3ccccc3)ccc2=O)c(OC)c1	none
Cc1ccccc1NC(=O)Cn1c(=O)n(Cc2ccc3c(c2)OCO3)c(=O)c2ccccc21	none
COc1ccccc1NC(=O)c1cccc([N+](=O)[O-])c1	none
COc1ccc(Cn2c(SCC(N)=O)nc3c(sc4ccccc43)c2=O)cc1	none
O=C(CSc1nc2ccccc2s1)Nc1ccc(S(=O)(=O)Nc2nccs2)cc1	none
CCCCS(=O)(=O)NC1=NCN(CC)CN1	none
CSc1ccc(-c2nc(-c3cccs3)c(-c3cccs3)[nH]2)cc1	none
CC(=O)NC(c1ccccc1)c1cc(Cl)c2cccnc2c1O (stereo not given)	none
Cc1ccc(NC(=O)C2C3NC(=S)NC2(C)Oc2ccccc23)c(C)c1 (stereo not given)	none
COc1ccc(Nc2cc(N3CCN(C)CC3)c3noc4c3c2C(=O)c2ccccc2-4)cc1	none
CCN(CC)CCNC(=O)c1nn(-c2ccc(C)cc2)c(=O)c2c1c1ccccc1n2C	none
CN(C)c1ccc(N2C(=O)c3ccccc3C2=O)cc1	none
COc1ccc(-n2nc3cc(C)c(NC(=O)c4ccccc4Cl)cc3n2)cc1	none
CCN(CC)C(=O)c1c(NC(=O)c2cccs2)sc2c1CCC(C(C)(C)C)C2 (stereo not given)	none
COc1ccc(-c2cc(=O)[nH]c(Sc3c(-c4ccccc4)c4cc(Cl)ccc4[nH]c3=O)n2)cc1	Measles inh -3.28
CCOC(=O)CNC(=O)c1cc2cc3cc(OC)ccc3nc2s1	none
CC1CCC(C(=O)NC(C(=O)NCc2ccccn2)C(C)C)CC1 (stereo not given)	Measles inh -3.08
CC(C)C(=O)N1CC(=O)Nc2ccc(Br)cc2C1c1ccc(F)cc1 (stereo not given)	none
CC(=O)NC(c1ccc(C)cc1)c1cc([N+](=O)[O-])c2cccnc2c1O (stereo not given)	Measles inh -3.4
O=C(Nc1cccc(C(F)(F)F)c1)c1cc2ccccc2o1	none
O=S(=O)(Nc1cccc(C(F)(F)F)c1)c1cnc[nH]1	none
CCOc1cccc2c1OC1(C)NC(=S)NC2C1C(=O)Nc1ccc(C)cc1C (stereo not given)	none
O=c1[nH]c2ccc(Cl)cc2c(-c2ccccc2)c1SCCO	none
O=C(NCc1ccco1)c1ccc2c(=O)[nH]c3c(C(=O)NCC4CCCO4)sc(=S)n3c2c1 (stereo not given)	none
COc1ccc([N+](=O)[O-])cc1NC(=O)c1cccc(C(=O)Nc2cc([N+](=O)[O-])ccc2OC)c1	none
O=c1c2c3c(sc2n2c(=S)[nH]nc2n1Cc1ccccc1)CCC3	none
CN(CC(=O)Nc1ccccc1Br)S(=O)(=O)c1cccs1	none
Cc1cc(C)nc(NS(=O)(=O)c2ccc(Br)cc2)n1	Measles inh -3.09
COc1ccc(C2CC(c3c(-c4ccccc4)c4cc(Cl)ccc4[nH]c3=O)=NN2C(=O)CCC(=O)O)cc1 (stereo not given)	none
CC(C)(C)n1nc2c(c1NC(=O)COc1ccc(Cl)cc1)CS(=O)(=O)C2	none
Cc1ccc(CNC(=O)c2ccc(CNS(=O)(=O)c3c(C)cc(C)cc3C)cc2)cc1	none
Cn1c2ccccc2c2cc(I)ccc21	none
Nc1ccc(S(=O)(=O)c2cccc([N+](=O)[O-])c2)cc1[N+](=O)[O-]	none
O=C(Nc1nc2c(s1)CCCC2)c1ccc(S(=O)(=O)N2CCc3ccccc3C2)cc1	none
CCCN(CCC)Cc1c(O)ccc2c(=O)c(Oc3ccc(C)cc3)c(C(F)(F)F)oc12	none
NS(=O)(=O)c1ccc(NC(=O)C(c2ccccc2)c2ccccc2)cc1	none
COC(=O)c1sc2nc(C)c(Cl)c(C)c2c1-n1cccc1	none
Cc1sc2ncn(CC(=O)NCCCN3CCC(C)CC3)c(=O)c2c1S(=O)(=O)N1CCC(C)CC1	none
CC1CCC(C(=O)NC(C(=O)Nc2ccc(C(C)C)cc2)C(C)C)CC1 (stereo not given)	none
C=C1CSc2nc(=O)c3c4c(sc3n21)CCC4	Measles inh -3.1
O=C(Cn1c(=O)n(Cc2ccccc2)c(=O)c2ccccc21)NC1CCCCC1	none
O=S(=O)(Nc1ccc(Cl)cc1)c1cnc[nH]1	Measles inh -3.51
O=C1CCCC2=C1C(c1ccc(C(F)(F)F)cc1)Nc1ccc(C(=O)c3ccccc3)cc1N2 (stereo not given)	none
Cc1nc2sc3c(c2c(=O)[nH]1)CCC3	none
CC1CCN(S(=O)(=O)N2CCC(C(=O)NCc3ccccn3)CC2)CC1	none
CC(C)(C)C1=NN(c2ccc([N+](=O)[O-])cc2)C(c2ccccc2)C1 (stereo not given)	none
O=C(CCCCn1c(=O)[nH]c2ccccc2c1=O)NCCc1c[nH]c2ccccc12	none
COc1ccc(CNS(=O)(=O)c2ccc(F)c(C(=O)Nc3ccc(OC)cc3)c2)cc1	none
Cc1ccc(-c2nn3c(=O)c(C)nnc3s2)cc1	none
COc1ccc(Cl)cc1NS(=O)(=O)c1cnc[nH]1	none
COc1ccc([N+](=O)[O-])cc1NC(=O)c1cccc(F)c1	Measles inh -5.24
O=C1c2ccc([N+](=O)[O-])cc2S(=O)N1Cc1ccccc1 (stereo not given)	none
CCOc1cc(C(NC(=O)CC)c2cc([N+](=O)[O-])c3cccnc3c2O)ccc1O (stereo not given)	none
O=C(c1ccc(Cn2c(=S)[nH]c3cc4c(cc3c2=O)OCO4)cc1)N1CCN(Cc2ccccc2)CC1	none
Cc1cc(C)c(S(=O)(=O)N2CCN(CCN3C(=O)c4cccc5cccc(c45)C3=O)CC2)c(C)c1	none
Cc1ccc(NC(=O)CC(O)(C(F)(F)F)C(F)(F)F)cc1	none
Nc1ncn(C(=O)c2ccco2)n1	none
Cc1cc(SCC(=O)Nc2ccc(F)cc2)nc2ccccc12	none
CC1CCc2c(sc3nc(=S)sc(N)c23)C1 (stereo not given)	none
Cc1ccc(NC(=O)C2C3NC(=S)NC2(C)Oc2ccc(Br)cc23)c(C)c1 (stereo not given)	Measles inh -3.26
CC1=C(C(=O)OC(C)C)C(c2ccccc2Cl)C2=C(CC(C)(C)CC2=O)N1 (stereo not given)	none
O=C(c1n[nH]c(=O)c2ccccc12)N1CCN(c2ccccc2)CC1	none
COc1ccc(CNS(=O)(=O)c2cc(Br)cc3c2N(C(=O)C2CC2)CC3)cc1	none
Cc1ccc(NC(=O)C(C)N2C(=O)c3ccccc3C2=O)cc1 (stereo not given)	none
CCOc1cccc(-c2nnc(-c3ccc4c(c3)OCO4)o2)c1	none
COc1ccc(C)cc1-n1cnc2cc(C(=O)NCc3ccccc3Cl)ccc21	none
O=C(Nc1ccc(Br)cc1)c1cc2c(=O)n3ccccc3nc2s1	none
